Sampled rows, rich in hits. Any-hit rate of the full collection: about 19%.
HT1080NT lethal – kills 2HG-producing HT-1080-NT fibrosarcoma cells; HT-1080-NT fibrosarcoma viability, CellTiter-Glo ATP luminescence, 48 h; Potency, µM (top dose mostly 46.1 µM), inactives show at the highest dose activity, negative = less viability, most hits filed as cytotoxic; 360,000 tested, 1.6% active; AID 686970;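 also: NT is the 2HG producing partner of a matched IDH1 knockdown line; 0% = DMSO-treated cells and -100% = media-only wells without cells; nearly all actives have a fitted effect of over 55% in size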
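Toxicity toward the 2HG-producing NT line was scored as %Activity, normalised to DMSO and no-cell wells, from CellTiter-Glo luminescence after 48 hours' treatment.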
TDP1 cell noCPT – qHTS for Inhibitors of human tyrosyl-DNA phosphodiesterase 1 (TDP1): qHTS in cells in absence of CPT; DT40 Tdp1-/- hTDP1 cells, no CPT, ATP luminescence, 48 h; Potency, µM (highest dose often 46.2 µM), inactives show at the highest dose activity change, negative = growth inhibition, most hits filed as inhibitors; 420,000 tested, 15% active; also: nearly all actives have a fitted effect of over 55% in size
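A cellular qHTS used chicken DT40 cells lacking endogenous Tdp1 but carrying stably transfected human TDP1. Compounds were applied without camptothecin, and cell growth kinetics were judged by ATP-dependent luminescence after ≥48 hr.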
HT1080 IDH1KD tx – kills HT-1080 cells with IDH1 knockdown; HT-1080 IDH1 knockdown viability, ATP luminescence, 48 h; Potency, µM (doses to about 46.1 µM), for the others: at the top dose activity, negative = toxicity, hits mostly cytotoxic; 360,000 tested, 2% active;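 also: 0% = DMSO wells and -100% = cell-free medium wells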
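Knockdown cells (IDH1KD HT-1080) received compounds 2 h after plating at 750 cells/well and were kept 48 h at 37 °C in 5% FBS RPMI. A CellTiter-Glo luminescence read gave % activity for curve fitting.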
KB-3-1 tox – KB-3-1 parental cell cytotoxicity | KB-3-1 viability, CellTiter-Glo ATP luminescence, 72 h | Potency, µM (series often up to 46.1 µM), actives largely listed as cytotoxic | 400,000 tested, 1.4% active; also: nearly all actives have a fitted effect of over 60% in size
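KB-3-1 parental drug-naive adenocarcinoma cells in DMEM/10% FBS, incubated 72 h at 37 C with pin-transferred compounds across a concentration series. Viability by CellTiter-Glo luminescence; concentration-response curves fitted after normalization.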
KB-V1 MDR tox – kills drug-selected multidrug resistant KB-V1 cells. KB-V1 MDR cells viability, CellTiter-Glo, 72 h. Potency, µM (top dose mostly 46.1 µM), most hits filed as cytotoxic. 400,000 tested, 3.4% active. AID 1347076; also: nearly all actives have a fitted effect of over 60% in size
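Compound-treated KB-V1 multidrug-resistant cells, 72 h, 37 degrees C; viability by CellTiter-Glo. Fitted qHTS curves give the values.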
TDP1 cell CPT – DT40-hTDP1 cell growth loss with CPT. chicken DT40 Tdp1-/-;hTDP1 cells + 20 nM CPT, ATP luminescence, 48 h. Potency, µM (titrated, usually from 46.2 µM), for inactives: at the highest dose activity change, negative = growth inhibition, hits mostly inhibitors. 420,000 tested, 12% active; also: nearly all actives have a fitted effect of over 55% in size
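Chicken DT40 Tdp1-/- cells stably complemented with human TDP1 were seeded at 400 cells/well in medium containing 20 nM camptothecin, exposed to pin-transferred compounds, and grown at 37 °C for at least 48 hr. Viability was read as ATP luminescence.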
Active calls of the source: *; [ ] = another dose, or the depositor's remark. Calls follow the shape of the dose curve; as a rule, active = well fitted curve in the direction sought with a large enough effect; inconclusive = small, poorly fitted or top-dose-only effect, or another doubt; inactive = no such curve, though single readings can be large; an effect the other way counts as inactive or inconclusive. Unless noted, % is scaled to controls: 0 for no effect and ±100 for the full control effect; potency is read from the fitted curve at half-maximal effect.

Results for CC(C)CCn1cnc2c(NCc3ccccc3)ncnc21 ?
HT1080NT lethal: -1%; TDP1 cell noCPT: inconclusive; HT1080 IDH1KD tx: 1%; KB-3-1 tox: inactive; KB-V1 MDR tox: 16µM*; TDP1 cell CPT: -16%

How did CCCCCCCCCCCC[n+]1ccc(/C=C/c2c[nH]c3ccccc23)c2ccccc21 do in these assays?
TDP1 cell noCPT: 2.2µM*; KB-3-1 tox: inconclusive; KB-V1 MDR tox: inactive; TDP1 cell CPT: 2.5µM*

Results for COCCNC(=O)C1(C)CCN(Cc2noc(-c3c(C)noc3C)n2)C1 (centres undefined) ?
HT1080NT lethal: inconclusive; TDP1 cell noCPT: 0%; HT1080 IDH1KD tx: 15%; KB-3-1 tox: inactive; KB-V1 MDR tox: inactive; TDP1 cell CPT: 0%

What do the screens show for `COC(=O)[C@@]1(Cc2ccccc2)[C@H]2C(=O)N(C)C(=O)[C@H]2[C@H]2CN=C(SCc3ccc(C#N)cc3)N21`?
HT1080NT lethal: 6%; TDP1 cell noCPT: inconclusive; HT1080 IDH1KD tx: 5%; KB-3-1 tox: inactive; KB-V1 MDR tox: inactive; TDP1 cell CPT: inconclusive

What do the screens show for `Cc1ccc(S(=O)(=O)NCc2ccccc2)cc1C(=O)N1CCN(S(=O)(=O)c2ccccc2F)CC1`?
HT1080NT lethal: -6%; TDP1 cell noCPT: inconclusive; HT1080 IDH1KD tx: -3%; KB-3-1 tox: inactive; KB-V1 MDR tox: inactive; TDP1 cell CPT: 12µM*

What do the screens show for `C[C@H](CO)N1C[C@H](C)[C@H](CN(C)S(=O)(=O)c2ccccc2F)OCc2cnnn2CCCC1=O`?
HT1080NT lethal: 3%; TDP1 cell noCPT: 0%; HT1080 IDH1KD tx: 10%; KB-3-1 tox: inactive; KB-V1 MDR tox: inactive; TDP1 cell CPT: 4%

How did CCCCCCCCN1C(=O)[C@H](CC(=O)NCc2ccccc2)C[C@@]2(C(=O)OC)CCCCC=C12 do in these assays?
HT1080NT lethal: inconclusive; TDP1 cell noCPT: 15µM*; HT1080 IDH1KD tx: inconclusive; KB-3-1 tox: inconclusive; KB-V1 MDR tox: inconclusive; TDP1 cell CPT: 16µM*

What do the screens show for `CC1CN(C(=O)COC(=O)c2ccc3ncsc3c2)CC(C)O1` (centres undefined)?
HT1080NT lethal: -1%; TDP1 cell noCPT: 5%; HT1080 IDH1KD tx: 3%; KB-3-1 tox: inactive; KB-V1 MDR tox: inactive; TDP1 cell CPT: -1%

What do the screens show for `CCC(=O)N1c2ccccc2CC1C(=O)NCCc1cc(OC)c(OC)c(OC)c1` (centres undefined)?
TDP1 cell noCPT: -14%; KB-3-1 tox: inactive; KB-V1 MDR tox: inactive; TDP1 cell CPT: -16%

What do the screens show for `CN(C)c1ccc(/C=C/c2nnnn2-c2ccccc2)cc1`?
HT1080NT lethal: 13%; TDP1 cell noCPT: inconclusive; HT1080 IDH1KD tx: 4%; KB-3-1 tox: inactive; KB-V1 MDR tox: inconclusive; TDP1 cell CPT: inconclusive

What do the screens show for `O=C(CSc1nc2ccccc2nc1N1CCCCC1)Nc1ccc(F)cc1`?
HT1080NT lethal: 1%; TDP1 cell noCPT: inconclusive; HT1080 IDH1KD tx: 9%; KB-3-1 tox: inactive; KB-V1 MDR tox: inconclusive; TDP1 cell CPT: -11%

How did COc1ccc2c(c1OC)c(=O)n1c3ccc(OC(C)C(=O)NCCN4CCOCC4)cc3c3ccnc2c31 (centres undefined) do in these assays?
HT1080NT lethal: -4%; TDP1 cell noCPT: 23µM*; HT1080 IDH1KD tx: -4%; KB-3-1 tox: inactive; KB-V1 MDR tox: inactive; TDP1 cell CPT: 16µM*

What do the screens show for `CCOC(=O)CSC1=NC(=O)/C(=C\c2ccc(Cl)cc2)S1`?
HT1080NT lethal: -25%; TDP1 cell noCPT: 7.3µM*; HT1080 IDH1KD tx: inconclusive; KB-3-1 tox: inconclusive; KB-V1 MDR tox: inconclusive; TDP1 cell CPT: 4.6µM*

What do the screens show for `O=C(c1ccc(COc2ccc(Br)cc2)o1)N1N=C(C(F)F)CC1(O)C(F)F` (centres undefined)?
HT1080NT lethal: inconclusive; TDP1 cell noCPT: inconclusive; HT1080 IDH1KD tx: 21µM*; KB-3-1 tox: inactive; KB-V1 MDR tox: inactive; TDP1 cell CPT: inconclusive

How did O=C(CCCN1C(=O)/C(=C/c2ccccc2Cl)SC1=S)NNC(=O)c1ccccc1Cl do in these assays?
HT1080NT lethal: inconclusive; TDP1 cell noCPT: 21µM*; HT1080 IDH1KD tx: inconclusive; KB-3-1 tox: inconclusive; KB-V1 MDR tox: inactive; TDP1 cell CPT: inconclusive

Results for OC1(c2ccc(OC(F)F)cc2)CSC(=Nc2cccnc2)N1Cc1ccco1 (centres undefined) ?
HT1080NT lethal: -29%; TDP1 cell noCPT: -88%; HT1080 IDH1KD tx: -9%; KB-3-1 tox: inactive; KB-V1 MDR tox: inactive; TDP1 cell CPT: -76%

How did O=C(NCCN1CCC(n2c(=O)[nH]c3ccccc32)CC1)c1ccc(F)cc1 do in these assays?
HT1080NT lethal: 1%; TDP1 cell noCPT: inconclusive; HT1080 IDH1KD tx: 8%; KB-3-1 tox: inconclusive; KB-V1 MDR tox: inactive; TDP1 cell CPT: inconclusive

What do the screens show for `CC(C)C[C@@H]1Cc2[nH]c(=S)[nH]c(=O)c2[C@H](C)O1`?
HT1080NT lethal: 6%; TDP1 cell noCPT: inconclusive; HT1080 IDH1KD tx: 2%; KB-3-1 tox: inconclusive; KB-V1 MDR tox: inconclusive; TDP1 cell CPT: 0%

What do the screens show for `CC(C)c1ccc(-c2nc3c([nH]2)c(=O)n(C)c(=O)n3C)cc1`?
HT1080NT lethal: -2%; TDP1 cell noCPT: 4%; HT1080 IDH1KD tx: -15%[9.24 µM]; KB-3-1 tox: inactive; KB-V1 MDR tox: inactive; TDP1 cell CPT: 29%

What do the screens show for `Cc1ccc(C)c(N2CCN(C(=O)CN3C(=S)NC(C)(C)CC3C)CC2)c1` (centres undefined)?
HT1080NT lethal: 0%; TDP1 cell noCPT: 23µM*; HT1080 IDH1KD tx: 7%; KB-3-1 tox: inactive; KB-V1 MDR tox: inconclusive; TDP1 cell CPT: 23µM*

How did NC(=O)c1ccc(NC(=O)C#Cc2ccccc2)cc1 do in these assays?
HT1080NT lethal: 21µM*; TDP1 cell noCPT: 8.2µM*; HT1080 IDH1KD tx: 16µM*; KB-3-1 tox: 23µM*; KB-V1 MDR tox: inactive; TDP1 cell CPT: inconclusive

What do the screens show for `CCN1C(=O)/C(=C2\C=Cc3ccccc3N2CC)SC1=S`?
HT1080NT lethal: 5%; TDP1 cell noCPT: 18µM*; HT1080 IDH1KD tx: 4%; KB-3-1 tox: inactive; KB-V1 MDR tox: inactive; TDP1 cell CPT: 15µM*

Results for COc1ccc2c(c1)c1c(c(=O)n(Cc3ccccc3)c(=O)n1CC(=O)NCc1ccccc1Cl)n2C ?
TDP1 cell noCPT: 0%; KB-3-1 tox: inactive; KB-V1 MDR tox: inactive; TDP1 cell CPT: 6%
